The values below come from PubChem BioAssay AID449728 (The Scripps Research Institute Molecular Screening Center, 2010).

Where “and” joins values, the source holds several entries; their conditions need not be identical. Equal values may be shown once. In all, about 330,000 compounds went through this assay and about 900 (0.27%) were called active. This is one part of a sample in which actives are shown more often than they occur.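 How the source made its calls: active means inhibition above the campaign's mean inhibition across all tested compounds plus 3 SD (cut at about 9.9% in these data); inactive means the rest.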 Some compounds were tested as several samples or in several runs, with calls that do not always agree.

The assay can be described thus: E. coli V3065 growth inhibition, primary screen, counter-screen for AddAB inhibitor project, absorbance, OD600 (AID 449728).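 Further: uninfected addAB+ strain grown without phage in ampicillin broth; 0% = DMSO wells and 100% = ciprofloxacin 0.95 µg/ml wells.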 The note with it: 18 h, at 11.9 µM, stronger effect = higher value.
On to `CN(C)CCn1c2c(c(SCC(=O)NCc3ccccc3)nc1=O)CCC2`, for which the inhibition is -1.35% (inactive).
The value for `COc1cccc(-c2sc3ccc(OC)cc3c2-c2ccc(OCCN3CCCCC3)cc2)c1` was -0.53% (inactive).
The value for `O=c1ccc2c(-c3ccccc3S(=O)(=O)O)c3ccc(O)c(O)c3oc-2c1O` was 20.2% (active); that for `C=CCN(Cc1nc(-c2cc(OC)c3c(c2)OCO3)oc1C)C1CCS(=O)(=O)C1` (stereo not drawn) was -0.09% (inactive); that for `CN(Cc1ccco1)S(=O)(=O)c1nnc(NC(=O)c2ccccc2)s1` was 0% (inactive).
Under `Oc1ccc(Br)cc1/C=N/Nc1ccccn1` stands 9.57% (inactive).
Regarding `O=C(Oc1ccc([N+](=O)[O-])cc1)c1ccc2ccccc2n1`, the inhibition is 0.89% (inactive).
Take `CCN(CC)c1ccc(NC(=O)CN2CCN(c3ccccn3)CC2)cc1`: the inhibition was 10.5% (active).
For `N#Cc1c(-c2ccc(F)cc2)cc(C2CC2)nc1SCC(=O)c1cccs1`, the inhibition is -0.26% (inactive).
Under `COc1c(N2CCN(C(=S)Nc3ccccc3F)C(C)C2)c(F)cc2c(=O)c(C(=O)O)cn(C3CC3)c12` (stereo not drawn) stands 99% (active); under `Cc1ccc(NC(=O)CCCNC(=O)c2ccc(Cl)cc2)cc1S(=O)(=O)N1CCOCC1`, -1.94% (inactive).
Consider `O=C(O)CSc1nccc2ccccc12`, for which the inhibition was -0.18% (inactive).
Under `O=S(=O)(Nc1ccc(-n2cnnn2)cc1)c1ccc(Cl)cc1` stands 1.06% (inactive); under `O=C(Nc1cccnc1Cl)c1cc(-c2ccccc2O)on1`, -1.11% (inactive); under `Cc1onc(NC(=O)c2ccc([N+](=O)[O-])o2)c1Br`, 6.74% (inactive).
`COc1ccc(CCNC(=O)/C(C#N)=C2\N=C(NC(=O)c3cccs3)c3ccccc32)cc1`: the inhibition is -0.34% (inactive).
The value for `Cc1cc(=O)oc2cc(OCC(=O)N3CCN(c4ccc(F)cc4)CC3)c(Cl)cc12` was 1.94% (inactive); that for `CCCn1nc(Oc2nc(NC(C)C)nc(N(C)C)n2)ccc1=O` was -1.48% (inactive).
Under `CCCCCCCCCCCC(=O)O` stands -2.17% (inactive); under `Nc1nonc1-n1nnc(C(=O)N/N=C/c2c[nH]c3ccccc23)c1-c1ccccc1`, 0% (inactive); under `O=C(CC1SC(N2CCCC2)=NC1=O)Nc1ccc(C(=O)NCCc2ccc(F)cc2)cc1` (stereo not drawn), -1.3% (inactive).
The value for `COC(=O)c1c(NC(=O)COC(=O)[C@@H](NS(=O)(=O)c2ccccc2)C(C)C)sc2c1CCC2` was -2.57% (inactive).
`CC(C)CC(=O)NC(=S)NNC(=O)c1cccc([N+](=O)[O-])c1`: the inhibition is -7.21% (inactive).
Under `O=C(NCc1ccncc1)C(=O)NCc1ccco1` stands -0.95% (inactive); under `COc1ccc2c(C(=O)c3ccc(C)cc3)n(CCC(N)=O)[n+]([O-])c2c1`, -1.03% (inactive); under `CCOCCCn1c(NN)nc2ccccc2c1=O`, 2.87% (inactive).
Under `CC1(C)CC2CC(C)(CN2c2ncnc3ccc(Br)cc23)C1` (stereo not drawn) stands -0.09% (inactive); under `O=C(CCCN1C(=O)CCC1=O)Nc1ccc(Cl)c(C(F)(F)F)c1`, -1.92% (inactive).
Take `COc1cccc(/C=N/Nc2ncc(C(F)(F)F)cc2Cl)c1O`: the inhibition was 15.6% (active).
As to `CC(=O)Nc1ccc(NC(=O)COc2ccc(S(=O)(=O)NC(C)c3ccccc3)cc2)cc1` (stereo not drawn), the inhibition is 2.38% (inactive).
On to `O=C1c2ccccc2C2=Nc3ccccc3SC(c3ccccc3F)C12` (stereo not drawn), for which the inhibition was 19.9% (active).
Under `CCn1c(=O)c(C(=O)NCc2ccc3c(c2)OCO3)c(O)c2ccccc21` stands 0.18% (inactive); under `CS(=O)(=O)N(CC(=O)Nc1ccc(Cl)c(Cl)c1)C1CCCCC1`, 0.42% (inactive).
As to `O=C1c2ccccc2C(=O)N1CCC(O)C[N+](=O)[O-]` (stereo not drawn), the inhibition is 3.02% (inactive).
Under `O=C(O)C(c1ccccc1)N1C(=O)/C(=C\c2ccc(-c3cccc(Cl)c3)o2)SC1=S` (stereo not drawn) stands -3.78% (inactive); under `CC(C)[C@H](NC(=O)c1ccc(F)cc1)C(=O)OCC(=O)NC(=O)c1cccn1C`, -1.29% (inactive); under `COC(=O)C1=C(C)N(C)C(=O)NC1c1ccc([N+](=O)[O-])o1` (stereo not drawn), 0.52% (inactive).
For `O=C(NNC(=O)C1CCCC1)c1ccc(F)cc1`, the inhibition is -1.97% (inactive).
The value for `COC(=O)N/N=C/c1c[n+]([O-])c2ccccc2[n+]1[O-]` was 93.8% (active); that for `CCn1cc(/C=C2/SC(=S)NC2=O)c(C)n1` was 0% (inactive); that for `COc1ccc(OC)c(CCNC(=O)c2nn(C)c3c2CS(=O)(=O)c2ccccc2-3)c1` was 0.84% (inactive).
On to `COCCNS(=O)(=O)c1cc(Br)ccc1OC`, for which the inhibition was -1.08% (inactive).
Consider `O=C(CC(O)(C(F)(F)F)C(F)(F)F)Nc1ccc(Cl)c(Cl)c1`, for which the inhibition is 17.7% (active).
Under `O=C(NCc1ccccn1)Nc1ccc(Cl)cc1` stands -3.41% (inactive); under `COc1ccc(C(=O)COC(=O)c2ccc3ccccc3n2)cc1`, 0.25% (inactive).
With `O=C1CN(C(=O)COC(=O)C2CC(=O)N(Cc3ccco3)C2)c2ccccc2N1` (stereo not drawn), the inhibition was -0.37% (inactive).
The value for `CO/N=C(\C(=O)N[C@@H]1C(=O)N2C(C(=O)O)=C(COC(C)=O)CS[C@H]12)c1csc(N)n1` (stereo in doubt) was 98.5% (active) and 97.8% (active) and -0.69% (inactive); that for `COc1ccc(C(=O)c2oc3ccc(Br)cc3c2NC(C)=O)cc1` was 98.8% (active); that for `CCOC(=O)c1ccc(NC(=O)CSc2nnc(COc3ccccc3OC)n2C)cc1` was 2.63% (inactive).
As for `O=C1c2ccccc2C(=O)C1c1ccccc1F`, the inhibition was 1.08% (inactive).
Under `O=C(O)CCCC(=O)Nc1ccc(Oc2cccc(C(F)(F)F)c2)nc1` stands 1.79% (inactive).
For the compound `CCCCCOc1ccc(CSC2=NCCN2)cc1[N+](=O)[O-]`, the inhibition is 0.17% (inactive).
The value for `C/[N+]([O-])=C\c1ccc([N+](=O)[O-])o1` was 15.4% (active).
Under `C=CCNC(=O)c1csc(-c2ccccc2)n1` stands -0.67% (inactive); under `CC(NS(=O)(=O)c1ccc(Cl)cc1)C(=O)Nc1ccc2c(c1)OCCO2` (stereo not drawn), -2.14% (inactive).
Take `CCn1c(/C=C/c2ccc([N+](=O)[O-])o2)nc2ccccc2c1=O`: the inhibition was 21.6% (active).
As to `COc1cc(NC(=S)NCc2ccco2)c(OC)cc1Cl`, the inhibition was -0.7% (inactive).
The value for `CCCCOc1ccc(CSC(=N)N)cc1[N+](=O)[O-]` was 10.1% (active).
Under `COc1ccc(S(=O)(=O)N2CCOCC2)cc1NC(=O)CSc1ncnc2ccccc12` stands -2.21% (inactive).
Under `CC1CN(C(=S)Nc2ccccc2F)CC(C)O1` (stereo not drawn) stands 0.45% (inactive).
Consider `Cc1ccc(/C=C/C(=O)Nc2ccc([N+](=O)[O-])c(NC(=O)/C=C/c3ccc(C)o3)c2)o1`, for which the inhibition is -5.13% (inactive).
As for `Cc1nnc(N/N=C/C2CC=CCC2)[nH]c1=O` (stereo not drawn), the inhibition is -0.18% (inactive).
`NC(=O)NCCCC(=O)O`: the inhibition is -0.17% (inactive).
Under `NNC(=O)c1ccc(COCC(F)(F)C(F)F)cc1` stands 3.04% (inactive).
The value for `Cc1nn2c3cc(N4CCOCC4)ccc3nc2c2ccccc12` was 0.55% (inactive); that for `COc1ccc(NC(=O)CCn2ccnc2)c(OC)c1` was -1.17% (inactive); that for `CNC(=O)CN1C(=O)NC(c2ccccc2)(c2ccccc2)C1=O` was 1.95% (inactive).
The value for `Cn1ccc(=Nc2ccc(NC(=O)c3ccc(N=c4ccn(C)c5ccc([N+](=O)[O-])cc45)cc3)cc2)cc1` was 103% (active).
Turning to `Cc1nnc(N/N=C/c2ccccn2)[nH]c1=O`, the inhibition is 12.1% (active).
Under `CCc1c(C)nc2ncnn2c1N1CCC(C(=O)NCc2ccc3c(c2)OCO3)CC1` stands -1.08% (inactive); under `O=C1c2ccccc2NC(c2ccc(-c3cccc(Cl)c3)o2)N1O` (stereo not drawn), 19.2% (active); under `COC(=O)c1ccc(COC(=O)c2cnccn2)cc1`, -0.61% (inactive).
Under `CC(C)(C)N(Cc1ccccc1)C(=O)c1ccncc1` stands -2.63% (inactive); under `CC(C)(C)OC(=O)C1=C(CO)CS[C@@H]2[C@H](NC(=O)Cc3ccccc3)C(=O)N12`, 1.43% (inactive); under `O=C(NCCc1c[nH]c2ccccc12)c1cc2ccccc2oc1=O`, 0.17% (inactive).
Under `CCn1c(=O)cc(SCC(=O)NCc2ccc3c(c2)OCO3)c2ccccc21` stands -0.5% (inactive).
In the case of `O=C(COC(=O)c1cc(S(=O)(=O)N2CCCCC2)ccc1Cl)NCc1ccco1`, the inhibition is -0.84% (inactive).
Under `COc1ccccc1NC(=S)N1CCN(c2ccc(F)cc2)CC1` stands -1.81% (inactive); under `C=CC1=C(C(=O)O)N2C(=O)[C@@H](NC(=O)/C(=N\OCC(=O)O)c3csc(N)n3)[C@H]2SC1`, 97.5% (active).
The value for `CCOc1ccc(OCCSc2nc3ccccc3n2CC(=O)O)cc1` was -0.94% (inactive); that for `CCOC(=O)c1c(CC(C)C)csc1/N=C/C1=C(O)CCCC1=O` was -1.62% (inactive).
The value for `COc1cc(NS(=O)(=O)c2ccc(NC(=O)c3ccc([N+](=O)[O-])cc3)cc2)ncn1` was 1.53% (inactive).
Take `CC(=O)NC(=S)Nc1ccc(NC(=S)NC(=O)c2ccc([N+](=O)[O-])cc2)cc1`: the inhibition is -0.16% (inactive).
The value for `C=CCNC(=O)c1cc(-c2ccccc2O)on1` was 85.1% (active); that for `COC(=O)c1cc(N2CCNCC2)nc2ccccc12` was 0.59% (inactive); that for `COc1ccc(CC(=O)Nc2c(C(N)=O)oc3ccccc23)cc1` was -1.77% (inactive).
Under `O=C(CNCCO)NC12CC3CC(CC(C3)C1)C2` stands -2.56% (inactive); under `COc1ccc(C)cc1N(CC(=O)NC(C)c1ccccc1)S(C)(=O)=O` (stereo not drawn), 0.84% (inactive); under `CCn1cc(C(=O)NCCC(=O)NCCO)c(=O)c2cc3c(cc21)OCO3`, 1.2% (inactive).
Under `CC1CCCC(NC(=O)c2cc(S(=O)(=O)N3CCCCC3)ccc2Cl)C1C` (stereo not drawn) stands -1.24% (inactive); under `C=CCn1c(SCC(N)=O)nnc1-c1cc2c(s1)CCC(CC)C2` (stereo not drawn), 1.3% (inactive).
`CCN1/C(=C\c2ccc3ccccc3[n+]2CC)Sc2cc(C)ccc21`: the inhibition was 15% (active).
Under `COC(=O)N/N=C/c1cn(CCCOc2ccc(C)cc2)c2ccccc12` stands -2.32% (inactive).
